This passage reports Potency results from PubChem BioAssay (NCATS).

What all share (assay): qHTS profiling for inhibitors of Plasmodium falciparum proliferation (AID 504749); also: nearly all actives have a fitted effect of over 60% in size
What all share (conditions): P. falciparum in erythrocytes, SYBR Green DNA, 72 h; series mostly up to 28.7 µM

In test [1] the test system is CP260. The method in brief: (§1)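 Fluorescence of SYBR Green-bound parasite DNA, read at 485/535 nm, served as the growth measure. Infected erythrocytes were cultured with compound 72 h; artemisinin (0.29 uM) and DMSO wells defined the normalization range.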
In test [2] the test system is CP262. The method in brief:
as §1

The test system of test [3] is CP265. The method in brief:
as §1

The subject of test [4] is CP266. The procedure, abridged:
as §1

The test system of test [5] is CP268. The procedure, abridged: as §1
The test system of test [6] is CP269. The procedure, abridged:
as §1

In test [7] the test system is CP286. The method in brief:
as §1

Test [8] has as its system CP291. The procedure, abridged: as §1
For test [9], the system named is CP297. The procedure, abridged: as §1
Test [10] relates to CP305. The procedure, abridged: as §1

Each structure is given as a SMILES string. Inconclusive results are not listed. Calls of active or inactive are those of the source. Calls follow the shape of the dose curve; as a rule, active = well fitted inhibition curve with a large enough effect; inconclusive = small, poorly fitted or top-dose-only effect; inactive = flat fitted curve, though single readings scatter. Where a SMILES comes first, the peptide text is derived from it. [ ]: non-standard residue; d: D form. pGlu = O=C1CC[C@@H](C(=O)O)N1; Thz = O=C(O)[C@@H]1CSCN1
Potency is read from the fitted curve at half-maximal effect.

As for `COc1ccc(-c2cc(=S)ss2)cc1`, the Potency result in test [1], in test [2], in test [3], in [4], in test [5] and in test [6] was “inactive” throughout. Moreover, the Potency entry in test [7], in test [8], in [9] and in test [10] was “inactive” each time.
Regarding `O=C(O)Cc1ccc(-c2ccccc2)cc1`, the Potency result in test [1], in test [2], in [3], in test [4], in [5] and in test [6] was “inactive” in each case. Moreover, the Potency entry in test [7], in [8], in test [9] and in test [10] was “inactive” in each case.
As to `O=C(/C=C/c1ccccc1)NCCO`, the Potency result in test [1], in test [2], in test [3], in [4], in test [5] and in test [6] was “inactive” throughout. Also, the Potency result in test [7], in test [8], in [9] and in test [10] was “inactive” throughout.
Consider `O=C(O)c1ccccc1Nc1cccc(C(F)(F)F)c1`, for which the Potency entry in test [1], in test [2], in [3], in [4], in test [5] and in test [6] was “inactive” each time. Besides, the Potency result in [7], in [8], in test [9] and in test [10] was “inactive” throughout.
With `CCCCCCCCCCCCCCCC(=O)OC(C)C`, the Potency result in [1], in test [2], in test [3], in test [4], in test [5] and in [6] was “inactive” throughout. The Potency entry in test [7], in test [8], in test [9] and in test [10] was “inactive” each time.
For `O=C(O)COc1ccc(C(=O)c2cccs2)c(Cl)c1Cl`, the Potency entry in test [1], in [2], in test [3], in [4], in test [5] and in test [6] was “inactive” throughout. In addition, the Potency result in test [7], in [8], in [9] and in test [10] was “inactive” each time.
Take `Cc1c(Nc2ncccc2C(=O)O)cccc1C(F)(F)F`: the Potency entry in test [1], in test [2], in [3], in test [4], in test [5] and in test [6] was “inactive” throughout. The Potency entry in test [7], in test [8], in [9] and in [10] was “inactive” in each case.
In the case of `CCCCCCOc1ccccc1C(N)=O`, the Potency entry in [1], in test [2], in test [3], in test [4], in test [5] and in test [6] was “inactive” in each case. Moreover, the Potency entry in test [7], in [8], in test [9] and in test [10] was “inactive” in each case.
As to `[O-][n+]1ccccc1SSc1cccc[n+]1[O-]`, the Potency is 708 nM (active) in test [1]; 1070 nM (active) in [2]; 1260 nM (active) in test [3]; 1510 nM (active) in test [4]; 849 nM (active) in [5]; 1070 nM (active) in [6]. The Potency in [7] is 891 nM (active); in [8], 1200 nM (active); in test [9] it was 1350 nM (active); in test [10] it was 953 nM (active).
Regarding `CCOC(=O)c1ccccc1O`, the Potency result in test [1], in test [2], in [3], in [4], in test [5] and in [6] was “inactive” each time. The Potency result in test [7], in test [8], in test [9] and in test [10] was “inactive” in each case.
As to `Cc1ccc(O)c(-n2nc3ccccc3n2)c1`, the Potency result in test [1], in test [2], in test [3], in test [4], in test [5] and in [6] was “inactive” each time. The Potency entry in test [7], in test [8], in test [9] and in test [10] was “inactive” in each case.
`O=C1CC[C@@H](C(=O)N2CSC[C@H]2C(=O)O)N1` ([pGlu]-[Thz]-OH): the Potency entry in [1], in test [2], in test [3], in test [4], in test [5] and in test [6] was “inactive” throughout. For the same molecule, the Potency result in [7], in [8], in [9] and in [10] was “inactive” throughout.
`Nc1ccc(C(=O)O)c(O)c1`: the Potency entry in test [1], in test [2], in test [3], in [4], in test [5] and in test [6] was “inactive” in each case. Also, the Potency entry in test [7], in test [8], in [9] and in test [10] was “inactive” in each case.
For the molecule `O=C(O)[C@H](O)[C@@H](O)[C@H](O)[C@H](O)CO`, the Potency entry in test [1], in test [2], in test [3], in [4], in [5] and in [6] was “inactive” each time. The Potency entry in [7], in test [8], in test [9] and in [10] was “inactive” throughout.
As to `O=C(O)[C@H](CC(=O)N1C[C@H]2CCCC[C@H]2C1)Cc1ccccc1`, the Potency entry in test [1], in test [2], in test [3], in [4], in [5] and in test [6] was “inactive” each time. The Potency entry in test [7], in test [8], in test [9] and in test [10] was “inactive” throughout.
As for `Cc1cc(O)c2ccccc2c1O`, the Potency entry in [1], in [2], in test [3], in test [4], in test [5] and in test [6] was “inactive” throughout. Also, the Potency result in [7], in test [8], in [9] and in [10] was “inactive” throughout.
On to `O=C(OCc1ccccc1)c1ccccc1`, for which, in test [1], the Potency was 3160 nM (active). Further, the Potency entry in test [2], in [3], in [4], in test [5], in test [6] and in test [7] was “inactive” in each case. The Potency entry in test [8], in test [9] and in test [10] was “inactive” in each case.
For `C=CCN1C(=O)C(CC(C)C)NC1=S` (stereo not given), the Potency entry in test [1], in test [2], in test [3], in test [4], in test [5] and in test [6] was “inactive” in each case. Moreover, the Potency result in test [7], in test [8], in [9] and in test [10] was “inactive” each time.
For `CC(C(=O)O)c1ccc2c(c1)[nH]c1ccc(Cl)cc12` (stereo not given), the Potency entry in [1], in [2], in [3], in test [4], in test [5] and in test [6] was “inactive” in each case. Besides, the Potency entry in test [7], in test [8], in [9] and in [10] was “inactive” in each case.
For `COc1cc2c3cc1Oc1cc(ccc1O)C[C@@H]1c4c(cc(OC)c(O)c4Oc4ccc(cc4)C[C@@H]3N(C)CC2)CC[N+]1(C)C`, the Potency entry in test [1], in [2], in test [3], in [4], in test [5] and in [6] was “inactive” each time. Further, the Potency result in test [7], in test [8], in test [9] and in [10] was “inactive” in each case.
Regarding `CCC1C(=O)OCC1Cc1cncn1C` (stereo not given), the Potency entry in test [1], in test [2], in test [3], in test [4], in test [5] and in test [6] was “inactive” each time. Also, the Potency entry in test [7], in test [8], in [9] and in test [10] was “inactive” each time.
Regarding `CCCSc1ccc2nc(NC(=O)OC)[nH]c2c1`, the Potency entry in [1], in test [2], in test [3], in test [4], in test [5] and in test [6] was “inactive” each time. In addition, the Potency result in [7], in [8], in test [9] and in test [10] was “inactive” in each case.
Regarding `CCCCCCCCCCCCCCCCCC(=O)O`, the Potency entry in test [1], in [2], in test [3], in test [4], in test [5] and in test [6] was “inactive” each time. Also, the Potency result in test [7], in test [8], in [9] and in [10] was “inactive” throughout.
Take `O=C(Nc1ccc(C(=O)O)c(O)c1)c1ccccc1`: the Potency result in test [1], in test [2], in test [3], in [4], in test [5] and in [6] was “inactive” each time. Moreover, the Potency entry in [7], in test [8], in test [9] and in test [10] was “inactive” in each case.
For `CCCCC[C@H](O)/C=C/[C@@H]1[C@@H](C/C=C\CCCC(=O)O)[C@@H](O)C[C@H]1O`, the Potency result in test [1], in test [2], in test [3], in test [4], in [5] and in test [6] was “inactive” in each case. The Potency result in test [7], in test [8], in [9] and in test [10] was “inactive” throughout.
With `Nc1cc(-c2ccncc2)c[nH]c1=O`, the Potency result in test [1], in test [2], in test [3], in test [4], in test [5] and in test [6] was “inactive” in each case. In addition, the Potency entry in [7], in test [8], in test [9] and in test [10] was “inactive” each time.
As to `O=C(O)/C=C/C(O)c1ccc(Cl)cc1` (stereo not given), the Potency result in test [1], in [2], in test [3], in test [4], in test [5] and in [6] was “inactive” throughout. Moreover, the Potency entry in test [7], in [8], in test [9] and in [10] was “inactive” each time.
As for `C=CCCCCCCCCC(=O)O`, the Potency result in test [1], in [2], in [3], in test [4], in test [5] and in test [6] was “inactive” in each case. Also, the Potency entry in test [7], in test [8], in test [9] and in [10] was “inactive” in each case.
For `Cc1ccc(C(=O)c2ccc(CC(=O)O)n2C)cc1`, the Potency entry in test [1], in test [2], in [3], in test [4], in [5] and in [6] was “inactive” throughout. For the same molecule, the Potency entry in test [7], in test [8], in test [9] and in [10] was “inactive” in each case.
For the molecule `C#C[C@]1(O)CC[C@H]2[C@@H]3CCc4cc(O)ccc4[C@H]3CC[C@@]21C`, the Potency result in test [1], in [2], in test [3], in test [4], in test [5] and in [6] was “inactive” in each case. Besides, the Potency entry in test [7], in test [8], in [9] and in test [10] was “inactive” in each case.
